What was measured:
Test in all cases: PBM binding z-score (relative to random genomic background probes); higher = stronger binding; sequences stand for … in GC…GCGATTGACAGCGTAGAATGAAGG
[1] = test system: RARb homodimer (NR concentration 270 nM)
Method in brief: (§1)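 Ligand-free nuclear receptor dimers were bound for 1 h to custom Agilent 4×180K protein-binding microarrays. Detection used antibodies against each partner (one per run). Binding z-scores rest on regression-normalized fluorescence, with random background probes as the reference.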

[2] = test system: RARg:RXRa (NR concentration 270 nM, RXRa partner concentration 90 nM)
Method in brief: as §1

[3] = test system: RARg homodimer (NR concentration 270 nM)
Method in brief: as §1

[4] = test system: RXRa DBDmut IVT, anti-RXR (DBD mutation: RXRa K156A/R161A, NR concentration 90 nM)
Method in brief: as §1

[5] = test system: RXRa homodimer (NR concentration 180 nM)
Method in brief: as §1

[6] = test system: THRa:RXRa (NR concentration 90 nM, RXRa partner concentration 90 nM)
Method in brief: as §1

[7] = test system: THRa homodimer (NR concentration 90 nM)
Method in brief: as §1

[8] = test system: VDR:RXRa (NR concentration 270 nM, RXRa partner concentration 90 nM)
Method in brief: as §1

[9] = test system: VDR homodimer (NR concentration 270 nM)
Method in brief: as §1

| Sequence | PBM binding z-score [1] | PBM binding z-score [2] | PBM binding z-score [3] | PBM binding z-score [4] | PBM binding z-score [5] | PBM binding z-score [6] | PBM binding z-score [7] | PBM binding z-score [8] | PBM binding z-score [9] |
| --- | --- | --- | --- | --- | --- | --- | --- | --- | --- |
| ACTATTAGTTGAGACGAGGGCAACTGATAGGTTG | 1.19 | 0.865 | 0.97 | 0.568 | 0.797 | 2.41 | 0.298 | 0.583 | 0.702 |
| GCAGACAGGGGAAACGCAGGTAACTCAGGGTGGC | -0.497 | -0.368 | -0.487 | -0.47 | -0.164 | 0.986 | -0.308 | -0.768 | -0.688 |
| ATATGTAGGTGAGCTGGGGTCATTCAGACTAGGC | 3.97 | 4.01 | 2.84 | 1.57 | 5.56 | 5.14 | 3.37 | 5.66 | 4.43 |
| ACTATTATTTGACTTAGGGCAACCGATACGACGC | 1.2 | 1.18 | 1.35 | 1.24 | 0.818 | 1.18 | 1.52 | 0.993 | 1.41 |
| AGTCAAACTTCACTAGGTAACGTAAGATTCAGCT | -0.374 | 0.121 | 0.346 | 0.238 | -0.0168 | 0.342 | 0.203 | -0.0334 | -0.395 |
| CTACCAAGGTGAACAAGGTCGTTGGTTACTATTC | 2.16 | 1.79 | 1.29 | 1.28 | 1.87 | 3.19 | 1.81 | 5.92 | 3.03 |
| TATCCTAGGTCATTCAGGGGCCAGTATAGAAAGC | 3.68 | 6.44 | 4.99 | 2.55 | 3.59 | 3.76 | 1.57 | 3.57 | 2.01 |
| AAAGACAGGTGAGTGAAGGTAACTCAGCTGGACG | 0.159 | 0.293 | 0.488 | -0.545 | 0.374 | 1.86 | -0.204 | -0.172 | -0.128 |
| TGAATGAGGTTATAAGATCAGGGTACGTTGCAAA | 0.678 | 1.49 | 1 | 0.96 | 2.09 | 2.04 | 0.622 | 1.79 | 1.73 |
| GCATATAGGTACTACAAGGTGAAAGTCCGATTGT | 0.507 | 0.382 | 0.475 | 0.291 | 0.615 | 3.49 | 0.882 | 0.143 | 0.179 |
| CAACCTAGGTCAAGAGGTCAAAGTCCGCTTCCCG | 5.47 | 8.21 | 7.78 | 3.12 | 8.82 | 4.18 | 2.41 | 6.21 | 4.38 |
| AGAACGAGGGCAATTAGTTGATAGCACGGGTGGC | 1.14 | 1.37 | 1.89 | 2.01 | 0.935 | 0.962 | -0.172 | 1.13 | 1.41 |
| TCTGCTAGGTCAACGATGGTCAGATAATCTGCTA | 3.47 | 3.89 | 5.5 | 0.978 | 3.11 | 3.17 | 0.478 | 1.78 | -0.329 |
| GTACCAAGGTGAATAGTTCGTTGATGAGTAGGCG | 1.71 | 1.94 | 1.34 | -0.0101 | 0.854 | 1.39 | 0.601 | 0.251 | 0.698 |
| CCAGACTGGTGAAAGGTAACTCAGTCTGGTACGC | 0.104 | 0.0585 | -0.236 | -0.492 | 0.524 | 0.18 | -0.494 | -0.0185 | -0.181 |
| ACTAGTTGGTCTGCTGAGGTCACACACAATTCGG | 3.79 | 3.33 | 2.94 | 1.37 | 3.45 | 4.32 | 5.25 | 3.54 | 3.1 |

— the supplement of paper PMC6555819
